Where “and” joins values, the source holds several entries; their conditions need not be identical. Equal values may be shown once. Calls of active or inactive are those of the source.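 How the source made its calls, unless noted: active means compounds whose cell count with miR-34 switched on is under 0.7 times the count with it off; inactive means the rest.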
Legend:
[1] = sensitizers of A549 cells to miR-34 induction, primary screen, imaging, A549 dox-inducible miR-34, nuclei and caspase counts (AID 1347080); conditions: A549 miR-34 inducible, Hoechst nuclei count, 48 h
[2] = survival rescue of mitochondrial mutant cells in low glucose, primary screen, MELAS cybrids, Rieske KO mouse fibroblasts, CellTiter-Glo (AID 1508586;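 active means mean z-score across replicates of 1.96 or higher in either the MELAS or the Rieske mutant cell line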;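 further: z relative to plate mean and SD of compound and empty wells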)
[3] = viability rescue of complex I mutant cybrids, primary screen, cell-based, galactose medium, ATP luminescence (AID 1645843;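 active means z-score of at least 1.8 in each of two replicates, scored against plate mean and spread of sample wells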;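 further: positive z means more ATP and so rescue of galactose-driven cybrid death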); conditions: complex I mutant cybrid cells, 72 h, stronger effect = higher value
[4] = liver-stage malaria parasite growth inhibition, primary screen, cell-based, HepG2, luciferase luminescence, HepG2 viability (AID 624349; in the data active means parasite load remaining mostly below about 12%, no sharp cut-off; inactive means mostly above about 10%;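 further: 100% = mean of DMSO negative control wells on the same plate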); conditions: P. berghei liver stage in HepG2, luciferase luminescence, concentration not given here; parasite load remaining: stronger effect = lower value; viability: measured here: HepG2 viability without parasites
[5] = hESC survival regulators, cell-based (AID 493140; call rule not given here;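 further: cells exposed to compounds for four days before counting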); conditions: human embryonic stem cell survival screen; stronger effect = higher value
[6] = target: Mitogen-activated protein kinase 7 (Homo sapiens) (UniProt Q13164); experiment: ERK5 transactivation activators in reporter cells, primary screen, cell-based, HTS (AID 1508626;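 active means luciferase signal above three times the same-plate solvent-only control wells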;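 further: luciferase driven by Gal4-ERK5 fusion binding five Gal4 sites before minimal TATA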); conditions: HeLa Gal4-ERK5 transactivation, 18 h, at 5 µM, stronger effect = higher value
[7] = target: NAD(+) hydrolase SARM1 (Homo sapiens) (UniProt Q6SZW1); experiment: SARM1 TIR NADase inhibitors, cell lysate, NAD-Glo luminescence (AID 1508614;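 active means compound whose remaining NAD level is above about 45 nM, limit read from the data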); conditions: SAM-TIR HEK293T lysate NADase, at 1 µM, stronger effect = higher value
[8] = stronger effect = lower value, cell number ratio, induced over uninduced
[9] = measured here: relative caspase fold change +Dox/-Dox
[10] = measured here: total cells with miR-34 induction, stronger effect = lower value
[11] = measured here: total cells without miR-34 induction
[12] = MELAS cybrid survival, CellTiter-Glo 48 h, stronger effect = higher value
[13] = Rieske KO mouse fibroblast survival, CellTiter-Glo 72 h

Mitogen-activated protein kinase 7 (Homo sapiens), sequence (Q13164 whole entry, looked up, the tested form may be a part): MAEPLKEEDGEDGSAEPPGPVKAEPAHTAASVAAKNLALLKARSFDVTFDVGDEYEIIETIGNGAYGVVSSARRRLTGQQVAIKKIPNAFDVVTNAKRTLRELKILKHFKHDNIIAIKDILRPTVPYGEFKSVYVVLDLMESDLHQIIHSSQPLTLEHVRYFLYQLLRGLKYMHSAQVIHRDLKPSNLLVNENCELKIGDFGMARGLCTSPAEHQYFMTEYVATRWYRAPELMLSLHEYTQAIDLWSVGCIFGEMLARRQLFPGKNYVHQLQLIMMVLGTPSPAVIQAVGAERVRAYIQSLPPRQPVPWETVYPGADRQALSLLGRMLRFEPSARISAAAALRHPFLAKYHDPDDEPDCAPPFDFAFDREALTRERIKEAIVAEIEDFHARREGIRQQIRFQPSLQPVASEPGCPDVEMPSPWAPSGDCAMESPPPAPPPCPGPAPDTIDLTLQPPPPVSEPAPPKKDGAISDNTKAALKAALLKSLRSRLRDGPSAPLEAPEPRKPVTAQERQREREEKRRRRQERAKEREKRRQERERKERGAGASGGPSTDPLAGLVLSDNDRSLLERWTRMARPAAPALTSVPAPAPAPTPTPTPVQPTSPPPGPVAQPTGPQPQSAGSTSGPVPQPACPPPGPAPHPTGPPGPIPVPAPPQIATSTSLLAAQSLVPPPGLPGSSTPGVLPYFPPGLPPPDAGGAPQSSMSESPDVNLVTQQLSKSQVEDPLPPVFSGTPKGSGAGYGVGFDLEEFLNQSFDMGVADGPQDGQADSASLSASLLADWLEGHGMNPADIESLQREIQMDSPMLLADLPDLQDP
NAD(+) hydrolase SARM1 (Homo sapiens), sequence (Q6SZW1 whole entry, looked up): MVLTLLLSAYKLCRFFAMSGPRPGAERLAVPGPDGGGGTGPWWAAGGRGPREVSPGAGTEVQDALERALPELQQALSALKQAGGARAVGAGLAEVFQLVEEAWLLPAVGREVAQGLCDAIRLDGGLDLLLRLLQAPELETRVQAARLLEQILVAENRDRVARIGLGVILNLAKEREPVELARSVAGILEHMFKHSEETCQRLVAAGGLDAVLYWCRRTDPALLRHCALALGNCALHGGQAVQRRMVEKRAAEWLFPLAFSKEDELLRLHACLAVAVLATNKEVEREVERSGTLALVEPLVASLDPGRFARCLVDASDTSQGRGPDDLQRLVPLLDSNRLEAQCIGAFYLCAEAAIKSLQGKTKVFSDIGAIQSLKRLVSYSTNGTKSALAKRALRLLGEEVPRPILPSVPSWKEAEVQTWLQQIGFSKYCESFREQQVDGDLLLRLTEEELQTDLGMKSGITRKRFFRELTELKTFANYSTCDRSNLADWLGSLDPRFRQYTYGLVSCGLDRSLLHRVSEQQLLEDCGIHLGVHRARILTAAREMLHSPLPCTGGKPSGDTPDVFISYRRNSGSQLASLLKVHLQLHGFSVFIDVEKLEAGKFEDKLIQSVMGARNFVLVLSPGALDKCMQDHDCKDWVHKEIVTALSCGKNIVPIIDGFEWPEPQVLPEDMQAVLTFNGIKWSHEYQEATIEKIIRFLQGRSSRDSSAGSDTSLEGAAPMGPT

SMILES: Cc1ccc(C(C)Nc2ncnc3sccc23)cn1 (stereo not given)
- fold change [1, 8]: 0.921 (inactive)
- fold change [1, 9]: 1.09
- cell count [1, 10]: 5250
- cell count [1, 11]: 5700
- z-score [2, 12]: -0.723 (inactive)
- z-score [2, 13]: -0.439
- z-score [3]: -0.4 (inactive)

SMILES: C/C=C/N1CC[C@]23CCCC[C@H]2[C@H]1Cc1ccc(O)cc13
- parasite load remaining [4]: 46.3% (inactive)
- viability [4]: 104%
- fold change ([1]; stronger effect = lower value): 0.904 (inactive)
- fold change [1, 9]: 1.04
- cell count [1, 10]: 9380
- cell count [1, 11]: 10400
- z-score [2, 12]: -1.07 (inactive)
- z-score [2, 13]: -0.504
- z-score [3]: 0.26 (inactive)

SMILES: CC[C@@]1(O)C(=O)OCc2c1cc1n(c2=O)Cc2cc3c(O)cccc3nc2-1
- parasite load remaining [4]: 25.4% (inactive)
- viability [4]: 34%
- fold change ([1]; stronger effect = lower value): 0.938 (inactive) and 1.02 (inactive)
- fold change [1, 9]: 0.873 and 1
- cell count [1, 10]: 1030 and 1460
- cell count [1, 11]: 1100 and 1430
- z-score [2, 12]: -1.16 (inactive)
- z-score [2, 13]: -0.93
- z-score [3]: -2.13 (inactive)

SMILES: CC1CNCCc2ccc(Cl)cc21 (stereo not given)
- fold change ([1]; stronger effect = lower value): 0.911 (inactive)
- fold change [1, 9]: 0.645
- cell count [1, 10]: 8250
- cell count [1, 11]: 9060
- z-score [2, 12]: -0.213 (inactive)
- z-score [2, 13]: -0.176

SMILES: NCCc1ccc(S(N)(=O)=O)cc1
- fold change ([1]; stronger effect = lower value): 0.884 (inactive)
- fold change [1, 9]: 0.315
- cell count [1, 10]: 9210
- cell count [1, 11]: 10400
- z-score [2, 12]: -0.0994 (inactive)
- z-score [2, 13]: 0.0645
- z-score [3]: 0.495 (inactive)

SMILES: Oc1ccc2c3c1O[C@H]1c4oc5ccccc5c4C[C@@]4(O)[C@@H](C2)N(CC2CC2)CC[C@]314
- parasite load remaining [4]: 33.1% (inactive)
- viability [4]: 94%
- fold change ([1]; stronger effect = lower value): 0.915 (inactive)
- fold change [1, 9]: 0.462
- cell count [1, 10]: 9980
- cell count [1, 11]: 10900
- z-score [2, 12]: -0.602 (inactive)
- z-score [2, 13]: 0.281
- z-score [3]: -0.095 (inactive)

SMILES: CCC1C(=O)OCC1Cc1cncn1C (stereo not given)
- parasite load remaining [4]: 38.7% (inactive)
- viability [4]: 114%
- fold change [1, 8]: 0.926 (inactive) and 0.807 (inactive) and 0.899 (inactive)
- fold change [1, 9]: 1.4 and 2.3 and 1.43
- cell count [1, 10]: 9120 and 8440 and 10400
- cell count [1, 11]: 9850 and 10500 and 11500
- z-score [2, 12]: -0.194 (inactive) and -0.728 (inactive)
- z-score [2, 13]: -0.153 and 0.0525
- z-score [3]: 1.16 (inactive) and 0.695 (inactive)

SMILES: COC1=C[C@@H]2C3Cc4ccc(OC)c(O)c4[C@]2(CCN3C)CC1=O
- fold change ([1]; stronger effect = lower value): 0.895 (inactive)
- fold change [1, 9]: 0.909
- cell count [1, 10]: 8920
- cell count [1, 11]: 9970
- z-score [2, 12]: -0.311 (inactive)
- z-score [2, 13]: 0.879

SMILES: O=c1cccc2n1CC1CNCC2C1 (stereo not given)
- fold change ([1]; stronger effect = lower value): 0.908 (inactive)
- fold change [1, 9]: 1.17
- cell count [1, 10]: 7650
- cell count [1, 11]: 8430
- z-score [2, 12]: -0.233 (inactive)
- z-score [2, 13]: -0.215

SMILES: C1CCN(C2CCNCC2)CC1
- fold change [1, 8]: 0.919 (inactive)
- fold change [1, 9]: 0.5
- cell count [1, 10]: 8270
- cell count [1, 11]: 9000
- z-score [2, 12]: -1.03 (inactive)
- z-score [2, 13]: 0.0453
- z-score [3]: 0.44 (inactive)

SMILES: Cc1nc(-c2ccccn2)nc(NCCc2ccccc2)c1Cl
- fold change ([1]; stronger effect = lower value): 0.975 (inactive)
- fold change [1, 9]: 0.693
- cell count [1, 10]: 3090
- cell count [1, 11]: 3170
- z-score [2, 12]: -0.0148
- z-score [2, 13]: 3.58
- z-score [3]: -2.29 (inactive)

SMILES: CC1=C(C(=O)Nc2ccccc2)SCCO1
- fold change ([1]; stronger effect = lower value): 0.865 (inactive)
- fold change [1, 9]: 0.79
- cell count [1, 10]: 8550
- cell count [1, 11]: 9880
- z-score [2, 12]: 0.971 (inactive)
- z-score [2, 13]: -0.224
- z-score [3]: -0.385 (inactive)

SMILES: CC(=O)O[C@H]1CC[C@@]2(C)C(=CC[C@@H]3[C@@H]2CC[C@]2(C)C(=O)CC[C@@H]32)C1
- survival [5]: 0.583 (inactive)
- parasite load remaining [4]: 73.2% (inactive)
- viability [4]: 93.1%
- fold change ([1]; stronger effect = lower value): 0.892 (inactive)
- fold change [1, 9]: 1.2
- cell count [1, 10]: 9250
- cell count [1, 11]: 10400
- z-score [2, 12]: 0.711 (inactive)
- z-score [2, 13]: -0.302
- luciferase signal [6]: 56 AU (inactive)

SMILES: COc1cccc2ncn(Cc3cn4ccccc4n3)c(=O)c12
- fold change [1, 8]: 0.944 (inactive)
- fold change [1, 9]: 1.17
- cell count [1, 10]: 9180
- cell count [1, 11]: 9730
- z-score [2, 12]: -0.241 (inactive)
- z-score [2, 13]: -0.636
- z-score [3]: -0.6 (inactive)

SMILES: Fc1cc(F)c2c(c1)[C@H]1C=CC[C@@H]1C(c1cccnc1)N2 (stereo not given in full)
- fold change [1, 8]: 0.966 (inactive)
- fold change [1, 9]: 0.287
- cell count [1, 10]: 1650
- cell count [1, 11]: 1710
- z-score [2, 12]: 1.16 (inactive)
- z-score [2, 13]: 0.671

SMILES: CC=C(C)C(=O)NC(c1ccccc1)C(O)C(=O)OC1C[C@@]2(O)C(OC(=O)c3ccccc3)[C@@H]3[C@]4(OC(C)=O)COC4CC(O)[C@@]3(C)C(=O)C(OC(C)=O)C(=C1C)C2(C)C (stereo not given in full)
- fold change [1, 8]: 1.27 (inactive)
- fold change [1, 9]: 0.457
- cell count [1, 10]: 1460
- cell count [1, 11]: 1150
- z-score [2, 12]: 1.29 (inactive)
- z-score [2, 13]: 0.0967

SMILES: O=C1C[C@@H]2OCC=C3CN4CC[C@]56c7ccccc7N1[C@H]5[C@H]2[C@H]3C[C@H]46
- parasite load remaining [4]: 96.5% (inactive)
- viability [4]: 226%
- fold change ([1]; stronger effect = lower value): 0.929 (inactive)
- fold change [1, 9]: 1.24
- cell count [1, 10]: 10000
- cell count [1, 11]: 10800
- z-score [2, 12]: 0.997 (inactive)
- z-score [2, 13]: 0.445
- remaining NAD [7]: 10 nM (inactive)
- luciferase signal [6]: 48 AU (inactive)
- z-score [3]: 0.365 (inactive)

SMILES: C=C1C[C@@H]2[C@@H](CC[C@@]3(C)C(=O)CC[C@@H]23)[C@@]2(C)C=CC(=O)C=C12
- fold change ([1]; stronger effect = lower value): 1.01 (inactive)
- fold change [1, 9]: 1.02
- cell count [1, 10]: 7640
- cell count [1, 11]: 7540
- z-score [2, 12]: -0.495 (inactive)
- z-score [2, 13]: 0.156

Reference: PubChem BioAssay
